# In the supplement of paper PMC7156485:
# Test system: HCC1569
# Experiment: H1.0 immunofluorescence intensity relative to DMSO (% of DMSO); higher = stronger H1.0 induction, active = 140 or more
# Settings: concentration: 10 µM; 24 h
# In short: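 Six fields per well were imaged at ×10 after the cells were fixed in 3.7% formaldehyde and stained with a rabbit anti-H1.0 antibody, an AlexaFluor 647 secondary and DAPI. The HCC1569 and TDF cells had been plated at 800 per well in 384-well plates (RPMI, 10% FBS) and treated in triplicate with compounds at 10 µM for 24 h at 37 °C. The values are the median of replicates of H1.0 nuclear intensity or cell number, as percent of the plate control. Smoothing for positional effects was applied to HCC1569 data.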
# 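Further: TDF is a line of transformed human dermal fibroblasts of mesenchymal origin.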
row,Structure (SMILES),H1.0 immunofluorescence intensity
1,N=c1ccn2c(n1)OC1C(O)C(CO)OC12 (configuration not stated) [Cyclocytidine],101 (inactive)
2,COc1cc(O)c(C(=O)C=Cc2ccccc2)c(OC)c1 [Flavokawain B],124 (inactive)
3,Cc1ncc([N+](=O)[O-])n1CCO [Metronidazole],99.3 (inactive)
4,Cl.NO [Hydroxylamine hydrochloride],89.7 (inactive)
5,CN(C)c1ccc(O)c2c1CC1CC3C(N(C)C)C(=O)C(C(N)=O)=C(O)C3(O)C(=O)C1=C2O (configuration not stated) [Minocycline],88.6 (inactive)
6,NC1CCN(O)C1=O (racemic),82.9 (inactive)
7,"CCCCCCC=CC=CCCCCCCCC(=O)O [(9Z,11E)-Octadecadienoic acid]",100 (inactive)
